Results taken from publication PMC4336329 (PLoS ONE, 2015).
The whole screen tested about 310,000 compounds, of which about 14,000 (4.5%) showed an effect of 50% or more. Effects have a minus sign here. What follows is part of a selection rich in strong results, with near analogues and random picks from the rest.

The compounds below were run against human ether-à-go-go-related gene (hERG) potassium channel (human, UniProt Q12809) (assay: primary screen, population patch clamp on CHO cells stably expressing hERG; higher = less effect of the substance).
Chain of human ether-à-go-go-related gene (hERG) potassium channel (Q12809 whole entry, looked up): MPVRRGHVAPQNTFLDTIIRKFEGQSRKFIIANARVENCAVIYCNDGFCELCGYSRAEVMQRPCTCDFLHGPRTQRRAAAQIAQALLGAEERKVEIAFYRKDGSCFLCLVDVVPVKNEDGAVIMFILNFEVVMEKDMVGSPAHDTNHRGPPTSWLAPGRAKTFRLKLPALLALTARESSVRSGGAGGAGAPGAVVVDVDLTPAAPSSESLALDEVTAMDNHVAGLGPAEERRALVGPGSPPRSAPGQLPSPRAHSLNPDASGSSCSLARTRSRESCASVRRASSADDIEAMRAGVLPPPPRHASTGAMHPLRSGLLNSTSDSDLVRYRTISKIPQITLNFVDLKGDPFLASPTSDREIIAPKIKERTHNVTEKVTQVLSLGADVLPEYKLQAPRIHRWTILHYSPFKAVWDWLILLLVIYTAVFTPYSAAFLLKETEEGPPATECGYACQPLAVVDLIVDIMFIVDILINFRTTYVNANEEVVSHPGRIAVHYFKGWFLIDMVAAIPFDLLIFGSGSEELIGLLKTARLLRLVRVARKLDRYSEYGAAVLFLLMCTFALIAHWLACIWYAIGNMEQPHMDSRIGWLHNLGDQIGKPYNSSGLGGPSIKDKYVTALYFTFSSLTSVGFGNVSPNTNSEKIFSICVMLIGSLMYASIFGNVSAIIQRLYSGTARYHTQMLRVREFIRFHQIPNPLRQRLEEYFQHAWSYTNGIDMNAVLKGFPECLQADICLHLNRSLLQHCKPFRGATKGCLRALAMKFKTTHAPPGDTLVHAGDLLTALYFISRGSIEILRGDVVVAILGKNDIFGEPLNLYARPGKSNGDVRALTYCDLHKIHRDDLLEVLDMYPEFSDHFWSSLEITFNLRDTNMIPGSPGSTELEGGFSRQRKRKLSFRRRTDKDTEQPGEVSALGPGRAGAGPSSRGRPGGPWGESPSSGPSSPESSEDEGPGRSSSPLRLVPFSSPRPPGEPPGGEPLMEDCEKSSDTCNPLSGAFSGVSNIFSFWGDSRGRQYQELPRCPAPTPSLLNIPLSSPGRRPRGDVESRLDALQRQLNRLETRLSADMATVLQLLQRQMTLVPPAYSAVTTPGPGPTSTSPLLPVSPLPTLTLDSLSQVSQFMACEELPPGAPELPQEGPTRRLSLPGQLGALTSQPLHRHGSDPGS
Description: Briefly, Chinese hamster ovary (CHO) cells stably expressing the hERG channel were dislodged from tissue culture flasks and dispensed into PPC plates. […] During the recording, background leak currents were estimated by a 100 ms step to -80 mV from an initial holding potential of -70 mV and subtracted from the subsequent current measurement. The campaign was conducted in two phases using slight differences in recording protocol. In the first phase, the initial voltage pulse used a 100 ms step to -30 mV from a holding potential of -70 mV, a 2 s conditioning step to +25 mV, and a 2 s test step to -30 mV. During the second phase of the screen, the potential during the conditioning step was raised to +45 mV. In both phases of the campaign, a secondary voltage pulse was applied using the same parameters as the second phase initial pulse. The initial and secondary pulses were applied in the absence of compound, and upon application of 1 μM and 10 μM test concentrations. […]
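Also: peak tail current of the secondary pulse compared with the same well before compound.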

| Structure (SMILES) | hERG current change (%, negative = inhibition) at 10uM [%] |
| --- | --- |
| COc1cccc(NC(C(=O)Nc2cccc(C(C)=O)c2)c2ccccc2)c1 (stereo not shown) | -7.56 |
| CCCNS(=O)(=O)c1ccc(CCC(=O)N2CCN(c3ccc(F)cc3)CC2)cc1 | -43.7 |
| Cc1cccc(C)c1NC(=O)c1cc2c(=O)c3ccccc3oc2nc1C(F)(F)F | -3.38 |
| CC(C)c1ccc(NC(=O)c2cccc(NC3=NC4CS(=O)(=O)CC4S3)c2)cc1 (stereo not shown) | -11.1 |
| COc1ccc2nc(NC(=O)C3CCN(S(=O)(=O)c4cccc5nsnc45)CC3)sc2c1 | 0.473 |
| Cc1ccccc1N1CCN(C2CCCN(C(=O)c3csc(C(C)C)n3)C2)CC1 (stereo not shown) | -43 |
| O=C(Nc1ccc(Cl)cc1)N1CCN(Cc2ccc3c(c2)OCO3)CC1 | -27.6 |
| Cc1c(CCOC(=O)CC23CC4CC(CC(C)(C4)C2)C3)sc[n+]1Cc1ccc([N+](=O)[O-])cc1.[Br-] | -87.8 |
| N#Cc1c(N)n(-c2ccc(O)cc2)c2nc3ccccc3nc12 | 8.96 |
| Cc1cc(C(=O)CN2C(=O)NC3(CCCC3)C2=O)c(C)n1-c1ccc2c(c1)OCO2 | -28.5 |
| CC1CCC(N2CCN(C(=O)c3ccccc3F)CC2)CC1.O=C(O)C(=O)O (stereo not shown) | -2.63 |
| O=C(N/C(=C\c1ccco1)C(=O)N1CCOCC1)c1ccc([N+](=O)[O-])cc1 | -70.8 |
| NC(=O)COC(=O)CC(c1ccccc1)c1ccccc1 | 4.16 |
| CC(C)CNS(=O)(=O)c1ccc(CCC(=O)N2CCN(c3ccc(F)cc3)CC2)cc1 | -50.3 |
| CCNC(=O)CC1C(=O)N(c2ccc(C)cc2)C(=O)N1CCC(C)C (stereo not shown) | -2.19 |
| O=C(NCc1n[nH]c(=S)n1-c1cccc(C(F)(F)F)c1)c1ccc(S(=O)(=O)N2CCCCC2)cc1 | 16.5 |
| Cc1noc2ncnc(Sc3ccc(Br)cc3)c12 | -50.8 |
| CN1CCC(N(C)C(=S)Nc2ccc(F)cc2)CC1 | 21.3 |
| CN1CCN(/N=C/c2nc(-c3ccccc3)n3ccccc23)CC1 | -19.9 |
| Cc1cc(C)nc(/N=C(\N)Nc2ccc(S(N)(=O)=O)cc2)n1 | 14.9 |
| Cc1ccc2c(c1)N(CC(=O)N1CCCc3ccccc31)C(=O)CO2 | -8.16 |
| CCCCP(=O)(CCCC)Cc1ccccc1 | 15.3 |

| Structure (SMILES) | hERG current change (%, negative = inhibition) at 10uM [%] |
| --- | --- |
| COC(=O)C1=NN(C(=O)c2cccc(Cl)c2)C(O)(C(C)(C)C)C1 (stereo not shown) | 8.11 |
| O=C(CN1CCN(S(=O)(=O)c2ccc(Br)cc2)CC1)N/N=C/c1cccnc1 | -31.6 |
| COCCNC(=O)Cn1cc(S(=O)(=O)N2CCN(c3ccccc3F)CC2)c2ccccc2c1=O | -2.76 |
| Cc1cccc(N2CCN(C(=O)c3cc(S(=O)(=O)N(C)C)ccc3N3CCCC3)CC2)c1C | -12.3 |
| O=C(NCCc1ccc(C(F)(F)F)cc1)C1CCC(=O)N(CCCN2CCCC2=O)C1 (stereo not shown) | 13.1 |
| COc1ccc(-n2c(Cc3cccn3C)nnc2SCC(=O)Nc2ccc(C)cc2)cc1 | -26.4 |
| N#Cc1c(Cl)nsc1NCCN1CCOCC1 | 15.4 |
| COc1ccc(CNCc2cc3c(cc2[N+](=O)[O-])OCO3)cc1.O=C(O)C(=O)O | -40.8 |
| Cc1c(OCC(=O)N2CCC(C(N)=O)CC2)ccc2c3c(c(=O)oc12)CCC3 | 7.25 |
| CCCN1CCN(CCCNC(=O)Cn2ncc3c4ccccc4n(C)c3c2=O)CC1 | -56.6 |
| N/C(=N\OC(=O)CCC1CCCCC1)c1ccc([N+](=O)[O-])cc1 | -8.1 |
| Cc1ccc(S(=O)(=O)NCCCNS(=O)(=O)c2ccc(C)cc2)cc1 | -17.9 |
| Cc1ccc2c(COC(=O)c3ccc(NC(=O)CC#N)cc3)cc(=O)oc2c1C | 3.63 |
| Cc1cccc(N2CCN(C(=O)CCn3c(=O)[nH]c4ccsc4c3=O)CC2C)c1 (stereo not shown) | 21.5 |
| CCNc1nc(NCC)n2c(SCc3ccc(F)cc3)nnc2n1 | -20.1 |
| COc1ccc(CCNC(=O)c2c(N)n(CCN3CCOCC3)c3nc4ccccc4nc23)cc1OC | -8.6 |
| CN(Cc1ccccc1)C(=O)c1nc[nH]c1C(=O)N1CCN(C(=O)OC(C)(C)C)CC1 | 11.2 |
| O=C1c2ccccc2C(=O)N1CCN1CCCCC1 | -6.2 |
| COc1cc(C(C)=O)ccc1OCCCN1CCC(Cc2ccccc2)CC1.O=C(O)C(=O)O | -77.9 |
| S=c1[nH]nc(-c2ccc(Cl)cc2)n1-c1cccnc1 | 23.5 |
| CCC(=O)Nc1ccc2c(c1)nc(CN1CCCCC1)n2C | 15 |
